The record followed here is the supplement of paper PMC6555819.

In one assay the test system is PPARa:RXRa (NR concentration 270 nM, RXRa partner concentration 90 nM). Nature of the assay: PBM binding z-score (relative to random genomic background probes); higher = stronger binding; sequences stand for … in GC…GCGATTGACAGCGTAGAATGAAGG
The gist of the method: (§1)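 The probes on custom Agilent 4×180K protein-binding microarrays were double-stranded, with 34-nt variable regions bearing direct-repeat seeds, single-nucleotide variants, half-site ablations and random human genomic background sequences. Incubation lasted 1 h with ligand-free nuclear receptor dimers in PBS pH 7.4, 2% milk, 0.02% Triton X-100, 1 mM DTT, 0.2 mg/mL BSA and 0.4 mg/ml salmon testes DNA. Antibodies against each partner (one per run) detected bound dimers, and fluorescence scans were regression-normalized. Binding z-scores take the random background probes as reference.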
TTACTAAGGTGAAAGGTCGTTGATGCACGCCTTG registered a PBM binding z-score of 5.91.

The sequence TCATATAAGTAAATGCTAGGTGAAAGTCCGATCT had a PBM binding z-score of 1.3. Still for that read-out and setting: as for CGTCCAAGGTCAAAGGTCAGTGGAGAGATGACGG, the figure is 7.16; as for GGAACGAGGGCAAAGTTGCTAGCATCTGTCGACG, 2.65. On the same count and under the same terms, for CCTGCTAGGTGAATGGTCAGCTAAAGCAGCTCGC the value was 1.25; for CGTCAAAGTTCAATTAAGGTAACGTAAAGCACGC, 4.58. ACTATTAGTTAACTTAGGGCAACCGATACGACGC: the PBM binding z-score amounted to 0.281.

On to TCTGCTTGGTCAGTTGGTCAGCTAACGAGCTGCC, for which the PBM binding z-score is -0.161. In turn, CCTAATGGGCCAAGGTCATTGATCAGTCAAAGCA had a PBM binding z-score of 3.86. Take ACTGGGAGGACAAAGGTCAGAGCTACGCCAGTGA: the PBM binding z-score is 5.24.

With GCGACTGGGGCAAAGCAGGTTACCAAAAGGTTGG, the PBM binding z-score was 1.78. TCATATAGGTAAAGGTGAAAATCGAACGATATGA: the PBM binding z-score amounted to 3.15.

For the sequence ATCTCTAGGTAACAAGTACAGTGAAAGAGAGGAC, the PBM binding z-score turned out to be 0.308. CCTCGGTGGACAGAAGGTCAGAGCTGTCCGCTTT came in with a PBM binding z-score of 1.75. Same read-out and setting: as for GCTGCTAGGTCAGCTGATGGTCAGCTAAAGCTCG, the figure is 1.58. Sequence ACTAGTTCGTCAGCTGAGGTCACACACAATTCGG registered a PBM binding z-score of 4.03. On the same count and under the same terms, for CCTACTGGGCCAAGAAAGGTCATTGATTCAGTGA the value was 4.33; for TCTGCTAGGACAGTTGGTCAGCTAACGAGCTGCC, -0.722.

A further assay has as its system PPARg:RXRa (NR concentration 180 nM, RXRa partner concentration 90 nM). The assay is described as above. An outline of the steps: as §1
Take CCTAGCAGGCCAGGGTCACACAAGCATTTCGCTT: the PBM binding z-score amounted to 2.01. Same read-out and setting: for ATATGTAGGTTATGGGGTCATTCAGTTTGCGCAT the value was 8.65; for ACTATTACTTGAGACGAGGGCAACCGATAGGTTG, 0.912; for CCTACTGGGCCATCAAGTCATTGATATCAACGTT, 0.723. TCATAAAGGTAAAGGTGAAAGTCGAACGATATGA: the PBM binding z-score amounted to 4.7. In turn, TCTGCTAGTTCAGTTGGTCAGCTAACGAGCTGCC displayed a PBM binding z-score of -1.03. Sequence TCATATATGTAAACAGGTGAAAGTCCGTAAGTTA yielded a PBM binding z-score of 1.67. The same measure, in the same setting: for ATTTCTAGGTAACCAAGTTCAGTGAATGCCGAAC the value was 1.8; for ACTAGTTGGTCAGCTGACGTCACACACAATTCGG, 0.969; for ACAGAAAGGTGAGTGAAGGTAACTCAGCTGGACG, 1.25.

On to TCTAGTTGGTCACGGAGCTCACACACGACGGGTA, for which the PBM binding z-score is 0.998. On the same count and under the same terms, for ATCTCTAGGTAACCATGTTCAGTGAATGCCGAAC the value was 0.664; for AGTCAAAGTTCATCTAGGAAACGTAAGATATGCT, 6.43; for TCTATTAGTTGAAGGGCAACCGCCGAGTCCGTTT, -0.454. On the same count and under the same terms, as for TCAGATAGGTAAACAGGTGAAAGTCCGTAAGTTA, the figure is 1.3; as for CCGACTGGGGCATAAGGGTACCATAAGCCAGCCC, 1.3. On the same count and under the same terms, as for ATATCTAGGTTAAGGGTCATTCAGGTTGGTTCGC, the figure is 11.7; as for TGTTGTAGATCAATAGAGGTTAAGAAAGTGCGCT, 0.0938. CCTAGTGGGTCAAGGTCACACACGCTATAGGTAC showed a PBM binding z-score of 8.69. On the same count and under the same terms, as for ACTATGAGTTGACTTAGGGCAACCGATACGACGC, the figure is 1.08.

The sequence GCTGCTAGGTCAATTGATGGTCAGCTAAAGCTCG yielded a PBM binding z-score of 1.36. Same read-out and setting: as for CCTACTGGGCCATTCAGAGGTCATTGGTCATATG, the figure is 2.66; as for TTACTAAGGTGAAAGGTCGTTGATGCACGCCTTG, 9.26; as for TCATATAAGTAAATGCTAGGTGAAAGTCCGATCT, 0.711.

For the sequence CGTCCAAGGTCAAAGGTCAGTGGAGAGATGACGG, the PBM binding z-score came out at 10.7. Consider GGAACGAGGGCAAAGTTGCTAGCATCTGTCGACG, for which the PBM binding z-score worked out at 3.83. The same measure, in the same setting: for CCTGCTAGGTGAATGGTCAGCTAAAGCAGCTCGC the value was 2.89; for CGTCAAAGTTCAATTAAGGTAACGTAAAGCACGC, 4.09. On the same count and under the same terms, for ACTATTAGTTAACTTAGGGCAACCGATACGACGC the value was 1; for TCTGCTTGGTCAGTTGGTCAGCTAACGAGCTGCC, -1.11. With CCTAATGGGCCAAGGTCATTGATCAGTCAAAGCA, the PBM binding z-score worked out at 2.44.

On to ACTGGGAGGACAAAGGTCAGAGCTACGCCAGTGA, for which the PBM binding z-score was 8.13. On the same count and under the same terms, as for GCGACTGGGGCAAAGCAGGTTACCAAAAGGTTGG, the figure is 1.11; as for TCATATAGGTAAAGGTGAAAATCGAACGATATGA, 4.11.

For ATCTCTAGGTAACAAGTACAGTGAAAGAGAGGAC, the PBM binding z-score is 1.33. Still for that read-out and setting: for CCTCGGTGGACAGAAGGTCAGAGCTGTCCGCTTT the value was 0.418; for GCTGCTAGGTCAGCTGATGGTCAGCTAAAGCTCG, 0.146; for ACTAGTTCGTCAGCTGAGGTCACACACAATTCGG, 1.75. On the same count and under the same terms, for CCTACTGGGCCAAGAAAGGTCATTGATTCAGTGA the value was 2.63. The same measure, in the same setting: as for TCTGCTAGGACAGTTGGTCAGCTAACGAGCTGCC, the figure is -0.522.
